# The whole screen tested about 220,000 compounds, of which about 8,200 (3.7%) were called active.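 The calls were made as follows: active = compounds that reduced the stress-induced luciferase reporter signal by more than about 70% of percent inhibition (limit read from the data); inactive = the rest.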 Many of the other results were omitted from the sample, so actives are more common in it than they were.
# Test: inhibitors of CHOP promoter induction, primary screen, cell-based, unfolded protein response, luciferase reporter (AID 2732);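 also: 0% = tunicamycin plus vehicle and 100% = wells without tunicamycin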
# Details: CHO-K1 CHOP-promoter luciferase, tunicamycin-induced, 15-18 h; at 10 µM; stronger effect = higher value
row,SMILES,inhibition
1,O=S(=O)(NC(=S)Nc1ccccc1)c1ccc(F)cc1,-27.1% (inactive)
2,Cc1cc(C)cc(NS(=O)(=O)c2ccc(F)cc2)c1,10.9% (inactive)
3,CCCc1c(C(=O)O)cnn1-c1ccc(Cl)cc1,-2.68% (inactive)
4,COC(C[C@H](O)CC(=O)COCc1ccccc1)OC,17.8% (inactive)
5,CCCOc1ccc(Cc2c(Cl)nc(SC)nc2NC)cc1,97.5% (active)
6,O=c1[nH]n(-c2cccc(Cl)c2)c2ncccc12,9.34% (inactive)
7,O=C1COc2ccc(C(=O)COC(=O)c3cccnc3Cl)cc2N1,-9.06% (inactive)
8,Cc1c(C#N)c(NC(=O)c2ccccc2)n(Cc2ccccc2)c1C,-4.55% (inactive)
9,CC1=NOC(=O)/C1=C\c1ccccc1,-18.4% (inactive)
10,Cc1ccc(OCC(O)CN2CCN(CC(O)COc3ccc(C)cc3Cl)CC2)c(Cl)c1 (stereo not drawn),93.5% (active)
11,CCOC(=O)c1c(NC(=O)CSc2nnc(CNc3ccc(C)cc3C)o2)sc(C)c1C,80.7% (active)
12,Cc1ccc(C)c(S(=O)(=O)N2CCN(CC(=O)Nc3ccc([N+](=O)[O-])cc3)CC2)c1,42% (inactive)
13,Cc1ccc(S(=O)(=O)NC(=O)Nc2nc(-c3ccc(F)c(F)c3)cs2)cc1,1.74% (inactive)
14,Cc1cnc(NC(=O)CSc2nnc(C)s2)s1,22.4% (inactive)
15,COc1ccc(C(=O)CN2C(=O)NC(C)(c3ccc(C)cc3)C2=O)cc1OC (stereo not drawn),15.7% (inactive)
16,O=C(CSc1ccc(/C=N/NC(=O)c2cccc(F)c2)o1)Nc1ccccc1,-10.9% (inactive)
17,Cc1cc(C)c2cc(CN(Cc3nnnn3Cc3ccc(F)cc3)C3CCCC3)c(=O)[nH]c2c1,8.91% (inactive)
18,CCOc1ccc(NS(=O)(=O)c2ccc(C)c(C(N)=O)c2)cc1,16.6% (inactive)
19,NC(=O)c1ccc(NC(=O)COC(=O)c2ccc([N+](=O)[O-])cc2)cc1,4.31% (inactive)
20,O=C(c1ccc(CN2CCOCC2)cc1)N1CCN(c2ccccc2F)CC1,-5.7% (inactive)
21,CC(C)Cn1c(N)c(C(=O)NCc2cccs2)c2nc3ccccc3nc21,89% (active)
22,CCc1ccc(S(=O)(=O)Nc2ccc(C)c(NS(C)(=O)=O)c2)cc1,16.4% (inactive)
23,O=S(=O)(Nc1ccc(Cl)cn1)c1cnc(Cl)c(Br)c1,9.6% (inactive)
24,Cc1cc(C)cc(OCC(=O)O/N=C(\N)Cc2ccc([N+](=O)[O-])cc2)c1,13.5% (inactive)

row,SMILES,inhibition
1,Cc1ccc(S(=O)(=O)N2CCN(S(=O)(=O)N3CCOCC3)CC2)cc1,-15% (inactive)
2,COc1ccc2c(c1)C(C)=CC(C)(C)N2C(=O)Nc1ccccc1,7.45% (inactive)
3,COc1ccc(C(C(=O)NC(C)(C)C)N(C(=O)Cn2nnc3ccccc32)c2ccc(C(C)=O)cc2)cc1O (stereo not drawn),-13.6% (inactive)
4,O=C(Cc1nc2ccccc2[nH]c1=O)c1ccc(Cl)cc1,-13.2% (inactive)
5,COc1ccc(-c2nc(-c3ccccc3)no2)c(OC)c1,81.4% (active)
6,Cc1cc(=O)oc2cc(OCC(=O)Nc3nnc(C4CC4)s3)ccc12,1.52% (inactive)
7,Cc1nc2nc(SCC(=O)c3ccccc3)[nH]c2cc1Br,-0.2% (inactive)
8,C/C(CC(C)C)=N\Oc1nc(C)cc(C)n1,-11.9% (inactive)
9,COc1ccc(CC(=O)Nc2ccc(-c3nnc(-c4ccc(C)cc4)o3)cc2)cc1,83.6% (active)
10,CCOC(=O)c1c(C)[nH]c(=S)c(C#N)c1-c1ccccc1,-25.2% (inactive)
11,CC(=O)Nc1ccc(C(=O)/C=C/c2ccc[nH]2)cc1,-14.3% (inactive)
12,Cc1cc(SCC(=O)c2ccccc2)nc(SCC(=O)c2ccccc2)n1,15.9% (inactive)
13,CCC(=O)Nc1ccc2nc(C)n(Cc3ccccc3Cl)c(=O)c2c1,-4.28% (inactive)
14,CCOC(=O)N1CCN(C(=O)C2CCN(c3ncnc4c3sc3cccc(F)c34)CC2)CC1,85.7% (active)
15,NC(=O)CC(NC(=O)Cc1cccc2ccccc12)c1ccc(NCc2cc(F)ccc2F)c([N+](=O)[O-])c1 (stereo not drawn),99.3% (active)
16,COC(=O)C1NN=C(C(=O)c2ccc(Br)cc2)C1c1cccc(Br)c1 (stereo not drawn),75.1% (active)
17,CCOC(=O)C1CCN(C(=O)Nc2ccc(C)c(Cl)c2)CC1,1.94% (inactive)
18,COc1ccc(CCNC(=O)CSc2nc3[nH]ncc3c(=O)n2-c2cccc(C(F)(F)F)c2)cc1OC,16.4% (inactive)
19,COc1cc(OC)c2ccc(=O)oc2c1C(CCN1CCN(c2ccccc2)CC1)c1ccc2c(c1)OCO2 (stereo not drawn),6.77% (inactive)
20,Cc1ccc(C(=O)c2c(NC(=O)c3ccncc3)sc3c2CCCC3)cc1,73.2% (active)
21,CN1CCN(c2cc3c(cc2F)c(=O)c(C(=O)O)cn3CCF)CC1,2.99% (inactive)
22,COCCOC(=O)C1=C(C)NC(=O)CC1c1cc2c(cc1Br)OCO2 (stereo not drawn),-14.4% (inactive)
23,O=C(Nc1nc2c(F)cc(F)cc2s1)C1COc2ccccc2O1 (stereo not drawn),17.5% (inactive)
24,C=CCSC(CC)(CC)C(N)=O,4.32% (inactive)
